Source: article PMC5540273 (PLoS ONE, 2017)

Assays:
Settings in all cases: concentration: 1 μM, replicates: in singlicate; n = 1
PAK3 = system: PAK3
PAK4 = system: PAK4
PAK6 = system: PAK6
PAK7 = system: PAK7
PCTK1 = system: T1, PCTK1
T1 construct: gene CDK16

PCTK2 = system: T2, PCTK2
T2 construct: gene CDK17

PCTK3 = system: T3, PCTK3
T3 construct: gene CDK18

PDGFRA = system: PDGFRA
PDGFRB = system: PDGFRB
PDPK1 = system: PDPK1
PFTAIRE2 = system: PFTAIRE2
PFTK1 = system: T4, PFTK1
T4 construct: gene CDK14

PHKG1 = system: PHKG1
PHKG2 = system: PHKG2
PIK3C2B = system: PIK3C2B
PIK3C2G = system: PIK3C2G
PIK3CA = system: PIK3CA
PIK3CB = system: PIK3CB
PIK3CD = system: PIK3CD
PIK3CG = system: PIK3CG
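Further: KINOMEscan kinase panel screen.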

SMILES	%Inh (PAK3) [%]	%Inh (PAK4) [%]	%Inh (PAK6) [%]	%Inh (PAK7) [%]	%Inh (PCTK1) [%]	%Inh (PCTK2) [%]	%Inh (PCTK3) [%]	%Inh (PDGFRA) [%]	%Inh (PDGFRB) [%]	%Inh (PDPK1) [%]	%Inh (PFTAIRE2) [%]	%Inh (PFTK1) [%]	%Inh (PHKG1) [%]	%Inh (PHKG2) [%]	%Inh (PIK3C2B) [%]	%Inh (PIK3C2G) [%]	%Inh (PIK3CA) [%]	%Inh (PIK3CB) [%]	%Inh (PIK3CD) [%]	%Inh (PIK3CG) [%]
CNc1nc(-c2ccc3c(N)n[nH]c3c2)cc(N2C[C@@H](C(=O)Nc3ccccc3)CC[C@H]2C)n1 [GSK2298859]	0	0	2	20	2	0	9	0	10	83	3	17	0	15	0	0	0	0	0	0
CC(=O)c1cccc(NC(=O)NC2CCN(c3ccnc(Nc4ccc(F)cc4)n3)C2)c1 (centres unmarked) [GSK1379710]	0	0	0	20	8	19	24	10	43	0	26	14	0	1	0	0	0	0	24	7
COc1nccc(-c2c(-c3ccc(F)cc3)ncn2CCCN2CCOCC2)n1 [SB-282852]	0	0	9	7	6	0	0	17	0	0	0	0	13	0	8	8	0	0	0	37
CS(=O)(=O)CCNCc1nc(-c2ccc3ncnc(Nc4ccc(OCc5ccccc5)c(Cl)c4)c3c2)cs1.Cl [GW582764]	24	0	0	0	6	0	17	0	8	0	7	3	0	0	0	0	0	0	0	0
CN1c2ccc(-c3ccc(C(N)=O)cc3)cc2-c2[nH]ncc2S1(=O)=O	0	5	0	0	0	0	0	0	0	21	0	0	0	14	0	0	0	0	0	0
CCCCc1nn2ncccc2c1-c1ccnc(NC2CC2)n1 [GW684374]	0	0	0	0	7	0	15	0	68	0	13	18	0	0	0	0	0	0	0	0
CNCc1ccc2nc(NC(=O)c3ccc(C(C)(C)C)cc3)cn2c1	4	4	0	0	41	3	0	73	74	3	6	0	5	0	91.5	0	89	16	22	40
Cn1cnc2c(N)ncnc21 [SKF-97623]	0	0	0	0	0	0	0	100	0	0	0	0	0	0	0	0	0	0	0	4
COc1ccc(Nc2nccc(N3CCC(NC(=O)c4cc5ccccc5s4)C3)n2)cc1 (centres unmarked) [GSK1379738]	0	0	2	0	15	0	0	0	26	0	16	4	0	0	0	0	0	0	0	0
COc1ccc(-c2coc3ccc(-c4nnc(C)o4)cc23)cc1	0	5	6	5	56	0	11	0	0	33	0	9	0	20	0	21	0	0	0	12
O=C(Nc1n[nH]c2cc(-c3ccsc3)ccc12)C1CC1 [SB-732932]	0	22	7	0	13	31	8	57	80	0	13	5	21	0	14	0	3	8	0	6
COc1ccc(Nc2nccc(-c3ccc(NC(=O)c4cc5cc(F)ccc5[nH]4)cc3)n2)cc1 [GSK1229496]	0	0	0	5	0	0	0	0	47	0	0	13	0	0	0	0	0	0	0	2
c1ccc(-c2ccnc3[nH]ccc23)cc1 [SB-693578]	0	0	4	4	7	0	24	0	0	0	9	9	0	0	0	0	0	0	0	0
Cn1cncc1C(=O)NC1CCN(c2ccnc(Nc3ccc(F)cc3)n2)C1 (centres unmarked) [GSK1379717]	0	0	0	0	4	0	16	2	14	0	10	11	0	6	5	0	0	0	0	0
COc1ccc(Nc2nccc(NCCNC(=O)Nc3cc(C)ccc3C)n2)cc1 [GSK1379899]	22	0	0	0	2	0	2	0	5	0	9	32	0	0	90	0	86	0	0	68
COC(=O)c1cccc(NC(=O)NC2CCN(c3ccnc(Nc4ccc(F)cc4)n3)C2)c1 (centres unmarked) [GSK1379725]	0	0	0	0	10	0	12	0	36	0	5	16	0	0	0	0	0	0	0	0
FC(F)(F)c1ccccc1-c1cc(-c2c[nH]nc2-c2ccccn2)ccn1 [GW679396]	8	0	3	0	0	10	7	0	19	18	10	14	3	4	0	0	0	18	0	3
Nc1cccc(-c2ccc3c(N)n[nH]c3c2)n1 [GSK2192730]	0	0	8	7	4	20	3	2	18	0	20	0	0	6	5	0	18	0	0	15
COC(=O)C(Cc1ccccc1)NC(=O)NC1CCN(c2ccnc(Nc3ccc(F)cc3)n2)C1 (centres unmarked) [GSK1379714]	16	0	0	7	5	9	0	7	23	4	14	0	2	0	0	73	0	0	27	1
CNc1cc(-c2ccc3c(N)n[nH]c3c2)nc(N)n1 [GSK2224810]	0	0	0	17	0	16	0	0	44	–	0	18	0	18	0	0	0	9	1	5
Cc1c(Cn2c3ccccc3n3c(=O)cc(N4CCOCC4)nc23)cccc1C(F)(F)F [GSK2306394]	23	0	0	0	0	0	5	11	25	0	14	21	12	18	9	3	1	98.4	52	0
